From PubChem
KAT2A inh = GCN5L2 (KAT2A) acetyltransferase inhibition; Q92830; GCN5L2 HAT assay, ThioGlo1 CoA-SH fluorescence; Potency, µM (top dose mostly 58.9 µM), most hits filed as inhibitors; actives 0.21% (n = 390,000); AID 504327
Target sequence (Q92830 whole entry, looked up): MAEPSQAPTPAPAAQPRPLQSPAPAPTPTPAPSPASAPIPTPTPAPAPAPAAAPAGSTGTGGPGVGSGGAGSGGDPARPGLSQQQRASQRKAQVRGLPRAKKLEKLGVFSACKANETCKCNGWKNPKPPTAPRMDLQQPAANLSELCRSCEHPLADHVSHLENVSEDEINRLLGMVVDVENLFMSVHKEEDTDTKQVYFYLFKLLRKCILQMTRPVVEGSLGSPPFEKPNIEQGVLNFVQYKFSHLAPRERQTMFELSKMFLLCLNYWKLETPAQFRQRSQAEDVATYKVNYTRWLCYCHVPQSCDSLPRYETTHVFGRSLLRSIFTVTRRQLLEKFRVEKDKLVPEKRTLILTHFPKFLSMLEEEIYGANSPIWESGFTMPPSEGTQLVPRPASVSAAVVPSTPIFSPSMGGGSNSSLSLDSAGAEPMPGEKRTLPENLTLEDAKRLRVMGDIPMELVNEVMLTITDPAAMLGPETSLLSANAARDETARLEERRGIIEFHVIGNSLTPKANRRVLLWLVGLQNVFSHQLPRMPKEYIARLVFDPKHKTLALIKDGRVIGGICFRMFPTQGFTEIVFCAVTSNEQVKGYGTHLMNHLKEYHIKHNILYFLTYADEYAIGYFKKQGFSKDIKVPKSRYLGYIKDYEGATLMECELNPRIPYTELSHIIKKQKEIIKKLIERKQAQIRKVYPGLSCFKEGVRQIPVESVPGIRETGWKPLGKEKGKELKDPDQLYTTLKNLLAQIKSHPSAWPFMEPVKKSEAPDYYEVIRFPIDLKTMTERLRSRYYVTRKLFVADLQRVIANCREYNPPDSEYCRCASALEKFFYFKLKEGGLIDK
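Fluorescence readout, Ex340nm/Em540nm: ThioGlo1 (50uM final) reacts with free CoA thiol released as 20nM GCN5L2 acetylates H3(1-25) peptide (75uM) using acetyl-CoA (70uM). Compound and enzyme sat 15 min beforehand; 20 min room-temperature reaction.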
RGS12 GoLoco inh = blocks human Gai1 binding to RGS12 GoLoco peptide, red readout; Gai1:RGS12 GoLoco peptide FP, rhodamine, 10 min; Potency, µM (series often up to 61.6 µM), actives largely listed as inhibitors; actives 0.44% (n = 230,000); AID 880; active = well fitted inhibition curve with a large enough effect, not every such curve was filed as active; inactive = no such curve, though single readings can be large or run the other way; also: nearly all actives have a fitted effect of over 30% in size
PKM2 activator = PKM2 (human) enzyme activation; Potency, µM (highest dose often 57.5 µM), most hits filed as activators; actives 0.34% (n = 260,000); purified PKM2, Kinase-Glo ATP luminescence, activation; response scale: 0% is enzyme alone, no compound; AID 1631; also: nearly all actives have a fitted effect of over 55% in size
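ATP formation by purified human PK-M2, quantified via coupled luciferase luminescence after 1 h at room temperature with 0.1 mM ADP and 0.5 mM PEP final.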
IL-2 act = IL-2 activation. IL-2 activation reporter assay, cell-based qHTS; stimulated with anti-CD3/CD4/CD28 beads; in transgenic mouse T cells. activation, % (series mostly up to about 46 µM). actives 0.065% (n = 360,000); in the data active = activation above about 50%; inconclusive = mostly about 30% to 49%
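Screening format: compound pinned onto unstimulated transgenic mouse T cells, 60 min incubation, then anti-CD3/anti-CD4/anti-CD28 bead stimulation for 18 hours at 37 degrees C, followed by EGFP and DsRed detection.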
Vif-A3F inh = Vif-A3F binding inhibition; HeLa A3F-eYFP + Vif (tagged APOBEC3F with the HIV-1 protein that degrades it), YFP fluorescence increase; Potency, µM (titrated, usually from 46.1 µM); AID 602313; actives 0.2% (n = 390,000); also: nearly all actives have a fitted effect of over 65% in size
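HeLa cells stably expressing Vif plus C-terminally eYFP-tagged A3F were seeded, incubated overnight at 37 deg C, dosed with compound, incubated overnight again at 37 deg C. Yellow fluorescence (Ex 488/Em 500-530) reported blocked Vif-mediated A3F-eYFP degradation.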
Vif-APOBEC3G blk = Vif-A3G binding inhibition; Q9HC16; HeLa A3G-eYFP + Vif (tagged APOBEC3G with the HIV-1 protein that degrades it), YFP fluorescence, overnight; Potency, µM (series often up to 46.1 µM), most hits filed as inhibitors; actives 0.076% (n = 410,000); AID 602310; also: nearly all actives have a fitted effect of over 60% in size
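Read-out is eYFP fluorescence (Ex 488/Em 500-530) from Vif-expressing HeLa A3G-eYFP cells; more signal means A3G escaped Vif-mediated degradation. Cells plated overnight, compound pinned in, incubated overnight at 37 deg C.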
Of the large screens only hits and unclear results are named; the others gave an inactive call. Shown are actives, neighbours in structure and some others; about 0.77% of the full set was active somewhere. Unless noted, calls follow the shape of the dose curve; as a rule, active = well fitted curve in the direction sought with a large enough effect; inconclusive = small, poorly fitted or top-dose-only effect, or another doubt; inactive = no such curve, though single readings can be large; an effect the other way counts as inactive or inconclusive.

COc1ccc(/C=N/Nc2nc(-c3ccc(C)cc3)c(NC(C)=O)s2)cc1OC	PKM2 activator 10µM
CCCOc1ccc(OCCn2nc(C(=O)O)c3ccccc3c2=O)cc1	PKM2 activator 31.6µM
Cc1cnc(NC(=O)CCCNC(=O)c2ccc(Cl)cc2)s1	none (no result: RGS12 GoLoco inh, PKM2 activator)
CCCOC(=O)c1ccc(NC(=O)c2ccoc2C)cc1	none
O=[N+]([O-])c1ccc(O)c(C=Nc2cccc3ccccc23)c1	none (no result: RGS12 GoLoco inh)
CC1(C)CC(N2CCCC2)=CC(=[N+]2CCCC2)C1	RGS12 GoLoco inh 2µM
COC(=O)Cc1[nH]nc2c1C(c1cccc(OC)c1OC)C(C#N)=C(N)O2 (centres undefined)	none
CC(=O)Nc1sc(N/N=C/c2ccc(C)cc2)nc1-c1ccc(C)cc1	PKM2 activator 7.1µM
O=S(=O)(c1ccc(OCC(O)CNCc2ccco2)c(Cl)c1)N1CCOCC1 (centres undefined)	PKM2 activator 4µM
CC1=CS(=O)(=O)CC1Sc1nc2ccccc2[nH]1 (centres undefined)	none
Cc1ccc(C)c(S(=O)(=O)NCc2ccncc2)c1	KAT2A inh 3.2µM
S=C(NCc1ccco1)Nc1ccc(Cl)cn1	Vif-A3F inh 25µM (no result: RGS12 GoLoco inh)
CCc1nnc(SCC(=O)NC2CCCC2)nc1CC	none
Cc1ccc2c(c1)cc(CN(Cc1ccco1)C(=O)N1CCOCC1)c1nnnn12	none
CN(C)CCC(=O)N1C/C(=C/c2ccccc2)C(=O)/C(=C\c2ccccc2)C1	Vif-APOBEC3G blk inconclusive (no result: KAT2A inh, RGS12 GoLoco inh, PKM2 activator)
COc1ccc2cc3c(N)nn(C(=O)c4ccc(F)cc4)c3nc2c1	none
CCn1c(SCC(=O)c2c[nH]c3ccccc23)nnc1-c1cccs1	Vif-A3F inh 22µM, Vif-APOBEC3G blk 11µM
CCN1/C(=C/C=C2/SC(=Nc3cccc4ncccc34)N(C)C2=O)Sc2ccccc21	Vif-A3F inh 3.5µM (no result: KAT2A inh, RGS12 GoLoco inh, PKM2 activator)
Cc1ccc(S(=O)(=O)N(C)C)cc1NC(=O)CCc1c[nH]c2ccccc12	none
CC1(C)CC(=O)C=C(N2CCN(C3=CC(=O)CC(C)(C)C3)CC2)C1	none (no result: IL-2 act, Vif-A3F inh, Vif-APOBEC3G blk)
CCN=C1S/C(=C\c2cn(CC)c3ccccc23)C(=O)N1CC	none
O=[N+]([O-])c1cccc(C=Nc2cccc3ccccc23)c1O	KAT2A inh 35µM (no result: RGS12 GoLoco inh)
CCOc1cc(/C=N\Nc2nc(-c3ccc(C)cc3)c(NC(C)=O)s2)ccc1O	PKM2 activator inconclusive
C=CCc1c(C)nc(-c2ccccc2)nc1Nc1ccccc1O	Vif-A3F inh 22.4µM, Vif-APOBEC3G blk inconclusive
CC(=O)Nc1sc(N/N=C/c2ccc(N(C)C)cc2)nc1-c1ccc(C)cc1	none
O=C(O)c1ccc(N2C(=O)CC(SC(=Nc3ccccc3)Nc3ccccc3)C2=O)cc1 (centres undefined)	none
CC1CC(C)CN(CC(=O)c2c[nH]c3ccccc23)C1 (centres undefined)	Vif-A3F inh 32µM, Vif-APOBEC3G blk inconclusive (no result: RGS12 GoLoco inh, PKM2 activator)
COc1ccc(C(=O)N2CCN(Cc3ccccc3)CC2)cc1[N+](=O)[O-]	none (no result: RGS12 GoLoco inh)
CC(/C=C/c1ccc(N(C)C)cc1)=N\N=C(/N)SC1CC(=O)N(c2ccc(C(=O)O)cc2)C1=O (centres undefined)	KAT2A inh inconclusive, Vif-A3F inh 25µM
O=C(CSc1n[nH]c(-c2ccccn2)n1)Nc1ccc(Cl)cc1	Vif-A3F inh 7.9µM (no result: RGS12 GoLoco inh, PKM2 activator)
C=CCNC(=O)c1onc(CSc2ccccc2C)c1C(=O)O	none
Cc1cccc(NC(=O)N(C)Cc2cccs2)c1	KAT2A inh 32µM
CCOC(=O)CC1(C)OCC(C[N+]2(C)CCCCC2)O1 (centres undefined)	RGS12 GoLoco inh 11.2µM, Vif-A3F inh inconclusive
CC(Oc1ccc2ccc(=O)oc2c1)C(=O)NCC1CCC(C(=O)O)CC1 (centres undefined)	none (no result: RGS12 GoLoco inh)
O=S(=O)([N-]c1nc2ccccc2nc1-[n+]1ccc(-c2ccncc2)cc1)c1ccccc1	Vif-A3F inh 3.55µM
Fc1ccccc1Nc1nc2ccccc2n2nnnc12	Vif-A3F inh 25.1µM
O=C1Nc2ccc(I)cc2/C1=C/c1cc(Br)c(O)c(Br)c1	KAT2A inh 22.4µM (no result: PKM2 activator, IL-2 act, Vif-A3F inh, Vif-APOBEC3G blk)
O=Nc1c(O)[nH]c2ccc(Cl)cc12	none
Cc1ccc(/C=C2\NC(=S)NC2=O)cc1[N+](=O)[O-]	none
COc1cc(/C=N\Nc2nc(-c3ccc(C)cc3)c(NC(C)=O)s2)ccc1O	PKM2 activator 18µM
CN(C)c1ccc(/C=C/c2ccnc3ccccc23)cc1[N+](=O)[O-]	none (no result: KAT2A inh, RGS12 GoLoco inh, PKM2 activator, IL-2 act, Vif-A3F inh)
O=C(Nc1ccc(O)cc1)C1CC=CCC1 (centres undefined)	RGS12 GoLoco inh 25µM
CC1(C)CC(N2CCN(Cc3ccccc3)CC2)=CC(=[N+]2CCCCC2)C1	RGS12 GoLoco inh 25.1µM
Cc1ccccc1OCCn1nc(C(=O)O)c2ccccc2c1=O	none (no result: Vif-A3F inh)
COC1=CC(=Cc2c(N)n3nc(CC(=O)N4CCCCC4)sc3nc2=O)C=C(OC)C1=O	IL-2 act 85 (no result: RGS12 GoLoco inh, PKM2 activator)
Cc1cc(C)c2c(/C=C/c3ccc(N(C)C)cc3)ccnc2c1	none (no result: KAT2A inh, RGS12 GoLoco inh, PKM2 activator, IL-2 act, Vif-A3F inh)
